Source: ChEMBL document CHEMBL3988442, “University of Dundee, Small-Polar-MMV Screening Library” (2021)
For some assays here: Potency and affinity values are given separately.

Columns and labels:
Design in all cases: scale not given: direction of the effect not stated beside the values
[1] = molecular target: Protein translocase subunit SecA (Escherichia coli (strain K12)) (UniProt P10408); assay: Assay to Identify E. coli SecA ATPase Inhibitors; format: functional; details: 30 µM
[2] = molecular target: T1, Ubiquitin-activating enzyme e1, putative (Leishmania donovani (strain BPK282A1)) (UniProt E9BSI1); assay: Leishmania donovani Ubiquitin Activating Enzyme (LdE1); format: functional; details: 30 µM
T1 sequence (whole entry): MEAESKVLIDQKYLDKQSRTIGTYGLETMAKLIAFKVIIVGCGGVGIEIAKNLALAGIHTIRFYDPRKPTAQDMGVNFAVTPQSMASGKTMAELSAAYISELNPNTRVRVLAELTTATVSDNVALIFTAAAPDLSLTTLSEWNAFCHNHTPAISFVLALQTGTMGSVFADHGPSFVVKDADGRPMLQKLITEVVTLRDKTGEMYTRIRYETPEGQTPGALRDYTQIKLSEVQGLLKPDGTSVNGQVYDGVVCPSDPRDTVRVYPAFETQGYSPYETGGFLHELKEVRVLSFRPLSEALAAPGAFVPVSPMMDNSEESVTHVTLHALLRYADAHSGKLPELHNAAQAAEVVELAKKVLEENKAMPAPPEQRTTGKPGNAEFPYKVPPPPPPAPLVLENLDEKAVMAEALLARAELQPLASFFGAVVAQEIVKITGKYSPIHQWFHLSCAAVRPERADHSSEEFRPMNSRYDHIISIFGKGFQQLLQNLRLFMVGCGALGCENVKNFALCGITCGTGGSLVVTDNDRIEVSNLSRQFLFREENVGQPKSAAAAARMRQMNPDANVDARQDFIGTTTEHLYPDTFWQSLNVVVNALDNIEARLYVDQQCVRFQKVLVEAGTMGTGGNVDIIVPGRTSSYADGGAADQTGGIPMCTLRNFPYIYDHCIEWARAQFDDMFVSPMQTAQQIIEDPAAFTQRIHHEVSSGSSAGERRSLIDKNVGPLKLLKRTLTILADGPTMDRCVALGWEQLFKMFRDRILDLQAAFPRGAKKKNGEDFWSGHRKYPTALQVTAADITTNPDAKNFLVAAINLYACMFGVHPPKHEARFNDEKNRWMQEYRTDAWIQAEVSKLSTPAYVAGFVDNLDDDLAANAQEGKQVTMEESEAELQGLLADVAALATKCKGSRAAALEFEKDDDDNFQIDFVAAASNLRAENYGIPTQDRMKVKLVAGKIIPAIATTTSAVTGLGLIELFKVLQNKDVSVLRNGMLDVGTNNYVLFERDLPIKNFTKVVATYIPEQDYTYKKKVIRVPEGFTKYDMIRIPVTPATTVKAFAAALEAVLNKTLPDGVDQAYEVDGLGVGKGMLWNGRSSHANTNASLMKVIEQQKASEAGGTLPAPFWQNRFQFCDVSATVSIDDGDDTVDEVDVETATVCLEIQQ

[3] = molecular target: AMP-activated protein kinase, AMPK (Homo sapiens) (UniProt P54646+O43741+P54619+Q9UGJ0+Q9Y478+Q13131+Q9UGI9); assay: AMP-dependent Kinase enzyme assay. An in vitro enzyme assay that detects ADP turnover that is directly proportional to AMPK activity. This uses naive AMPK that is activated during the assay with MK-8722; format: functional; details: 30 µM
[4] = molecular target: Sialic acid-binding Ig-like lectin 9 (Homo sapiens) (UniProt Q9Y336); assay: Hs-Siglec9 ALPHAscreen SOP 20170721; details: 10 µM
[5] = test system: Trypanosoma cruzi; assay: Trypanosoma cruzi phosphomannomutase and mannose-1-phosphate guanylyltransferase assay; format: functional; details: 10 µM
[6] = molecular target: T2, Arginase-2, mitochondrial (Homo sapiens) (UniProt P78540); assay: in vitro enzyme assay to detect the production of urea directly proportional to the activity of Arginase II; format: functional; details: 33.3 µM; further: in the data most compounds retested in dose-response had high values
T2 sequence (whole entry): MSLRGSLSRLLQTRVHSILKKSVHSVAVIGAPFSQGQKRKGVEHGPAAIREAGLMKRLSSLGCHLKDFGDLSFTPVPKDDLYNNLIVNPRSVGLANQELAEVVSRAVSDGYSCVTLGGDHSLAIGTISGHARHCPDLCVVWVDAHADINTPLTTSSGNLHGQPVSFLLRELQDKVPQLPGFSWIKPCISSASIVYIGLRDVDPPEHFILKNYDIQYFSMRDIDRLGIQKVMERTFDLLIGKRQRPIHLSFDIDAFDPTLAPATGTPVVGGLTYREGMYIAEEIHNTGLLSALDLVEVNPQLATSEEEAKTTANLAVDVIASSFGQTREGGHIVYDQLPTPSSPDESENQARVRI

[7] = molecular target: T3, Proteasome subunit beta (Trypanosoma cruzi) (UniProt O96673); assay: Trypanosoma cruzi proteasome chymotrypsin-like activity (TcProtChymo) assay.; further: in the data most compounds retested in dose-response had high values; format: functional; details: 9.37 µM
T3 sequence (whole entry): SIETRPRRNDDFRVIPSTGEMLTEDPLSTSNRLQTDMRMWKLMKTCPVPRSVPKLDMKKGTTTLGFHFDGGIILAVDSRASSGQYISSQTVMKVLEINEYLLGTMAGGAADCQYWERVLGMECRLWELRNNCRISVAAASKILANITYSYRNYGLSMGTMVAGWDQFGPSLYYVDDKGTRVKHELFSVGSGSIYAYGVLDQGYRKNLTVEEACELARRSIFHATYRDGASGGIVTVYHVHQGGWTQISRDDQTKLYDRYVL

[8] = species on record: Homo sapiens; assay: To identify inhibition of the IFN signalling (Jak-Stat) pathway via expression of an eGFP reporter gene under the control of an IFN-stimulated response element (ISRE) containing MxA promoter.; format: functional; details: 30 µM
[9] = molecular target: T4, Tyrosyl-tRNA synthetase, putative (Trypanosoma cruzi (strain CL Brener)) (UniProt Q4DSP6); assay: Trypanosoma cruzi tyrosyl tRNA synthetase (TcYRS) _High Tyrosine SOP; format: functional; details: 30 µM; further: in the data most compounds retested in dose-response had high values
T4 sequence (whole entry): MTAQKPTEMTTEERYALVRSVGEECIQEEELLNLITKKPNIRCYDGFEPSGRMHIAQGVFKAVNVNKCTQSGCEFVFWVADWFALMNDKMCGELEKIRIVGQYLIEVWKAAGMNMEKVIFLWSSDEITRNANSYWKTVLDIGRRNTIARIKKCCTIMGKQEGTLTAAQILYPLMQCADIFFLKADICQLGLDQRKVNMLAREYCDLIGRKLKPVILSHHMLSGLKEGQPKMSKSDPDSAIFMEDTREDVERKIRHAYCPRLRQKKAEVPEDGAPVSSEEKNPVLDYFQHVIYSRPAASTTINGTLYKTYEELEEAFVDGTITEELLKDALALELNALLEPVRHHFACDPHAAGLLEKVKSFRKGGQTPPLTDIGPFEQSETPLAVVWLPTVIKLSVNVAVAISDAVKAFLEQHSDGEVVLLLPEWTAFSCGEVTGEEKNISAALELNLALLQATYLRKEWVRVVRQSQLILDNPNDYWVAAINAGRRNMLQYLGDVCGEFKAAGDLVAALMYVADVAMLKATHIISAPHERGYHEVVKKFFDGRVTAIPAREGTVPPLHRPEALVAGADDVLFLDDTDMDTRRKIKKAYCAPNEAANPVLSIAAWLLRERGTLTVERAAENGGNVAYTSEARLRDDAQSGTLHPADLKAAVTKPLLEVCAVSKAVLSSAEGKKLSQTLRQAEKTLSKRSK

[10] = molecular target: T4, Tyrosyl-tRNA synthetase, putative (Trypanosoma cruzi (strain CL Brener)); assay: Trypanosoma cruzi tyrosyl tRNA synthetase (TcYRS) SOP; format: functional; details: 30 µM
[11] = molecular target: Chromo domain-containing protein 1 (Saccharomyces cerevisiae (strain ATCC 204508 / S288c) (Baker's yeast)) (UniProt P32657); assay: ScCHD-1 Enzyme Inhibition Assay; format: functional; details: 30 µM; further: in the data most compounds retested in dose-response had high values
Chain of Chromo domain-containing protein 1 (Saccharomyces cerevisiae (strain ATCC 204508 / S288c) (Baker's yeast)) (P32657 whole entry, the tested form may be a part): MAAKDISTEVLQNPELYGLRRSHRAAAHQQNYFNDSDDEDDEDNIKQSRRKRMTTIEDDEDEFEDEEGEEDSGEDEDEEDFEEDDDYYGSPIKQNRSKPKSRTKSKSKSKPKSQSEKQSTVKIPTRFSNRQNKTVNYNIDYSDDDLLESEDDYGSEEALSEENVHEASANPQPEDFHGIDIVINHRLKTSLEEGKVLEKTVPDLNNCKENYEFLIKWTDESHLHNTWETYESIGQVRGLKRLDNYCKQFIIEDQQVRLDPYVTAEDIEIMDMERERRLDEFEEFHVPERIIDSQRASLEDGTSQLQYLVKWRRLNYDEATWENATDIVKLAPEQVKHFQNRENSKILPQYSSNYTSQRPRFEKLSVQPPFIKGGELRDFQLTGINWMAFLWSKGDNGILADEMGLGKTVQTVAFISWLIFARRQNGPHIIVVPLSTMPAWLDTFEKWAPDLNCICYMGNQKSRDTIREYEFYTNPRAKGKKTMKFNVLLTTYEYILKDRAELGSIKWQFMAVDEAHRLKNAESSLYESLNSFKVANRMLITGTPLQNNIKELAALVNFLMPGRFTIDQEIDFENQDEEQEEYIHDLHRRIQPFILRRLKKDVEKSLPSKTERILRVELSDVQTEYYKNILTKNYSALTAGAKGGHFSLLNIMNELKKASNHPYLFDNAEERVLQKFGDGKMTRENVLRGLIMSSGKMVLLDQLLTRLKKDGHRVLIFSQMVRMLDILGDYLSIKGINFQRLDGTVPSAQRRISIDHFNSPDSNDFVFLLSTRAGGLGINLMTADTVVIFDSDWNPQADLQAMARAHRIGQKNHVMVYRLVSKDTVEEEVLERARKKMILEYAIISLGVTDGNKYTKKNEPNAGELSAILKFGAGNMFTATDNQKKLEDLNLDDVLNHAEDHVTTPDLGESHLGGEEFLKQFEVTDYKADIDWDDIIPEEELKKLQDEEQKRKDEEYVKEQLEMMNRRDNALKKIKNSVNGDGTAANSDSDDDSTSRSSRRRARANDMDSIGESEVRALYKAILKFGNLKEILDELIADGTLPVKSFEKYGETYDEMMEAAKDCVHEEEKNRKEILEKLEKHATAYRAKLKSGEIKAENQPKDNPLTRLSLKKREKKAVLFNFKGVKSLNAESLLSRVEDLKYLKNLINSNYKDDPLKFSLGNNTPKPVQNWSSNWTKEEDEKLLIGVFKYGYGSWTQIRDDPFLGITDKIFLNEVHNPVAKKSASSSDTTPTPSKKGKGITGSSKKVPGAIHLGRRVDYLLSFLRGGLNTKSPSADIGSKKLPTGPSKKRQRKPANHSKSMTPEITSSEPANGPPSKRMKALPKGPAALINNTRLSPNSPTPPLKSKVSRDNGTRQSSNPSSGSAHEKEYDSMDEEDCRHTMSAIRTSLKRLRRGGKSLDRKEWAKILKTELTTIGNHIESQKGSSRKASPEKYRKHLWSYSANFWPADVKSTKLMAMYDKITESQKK

Chain of Sialic acid-binding Ig-like lectin 9 (Homo sapiens) (Q9Y336 whole entry): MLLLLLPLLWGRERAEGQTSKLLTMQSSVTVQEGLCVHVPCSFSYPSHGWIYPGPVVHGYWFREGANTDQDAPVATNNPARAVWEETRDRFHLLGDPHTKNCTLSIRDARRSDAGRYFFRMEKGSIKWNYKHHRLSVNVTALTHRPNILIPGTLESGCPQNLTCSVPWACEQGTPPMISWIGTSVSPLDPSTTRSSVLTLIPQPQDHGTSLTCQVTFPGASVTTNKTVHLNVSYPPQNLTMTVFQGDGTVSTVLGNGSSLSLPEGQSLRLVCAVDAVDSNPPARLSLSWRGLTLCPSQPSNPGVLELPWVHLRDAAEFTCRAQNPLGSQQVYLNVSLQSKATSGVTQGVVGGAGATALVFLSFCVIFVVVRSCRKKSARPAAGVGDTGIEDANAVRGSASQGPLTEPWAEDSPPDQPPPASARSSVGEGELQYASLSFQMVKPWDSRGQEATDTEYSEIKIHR
Chain of Protein translocase subunit SecA (Escherichia coli (strain K12)) (P10408 whole entry): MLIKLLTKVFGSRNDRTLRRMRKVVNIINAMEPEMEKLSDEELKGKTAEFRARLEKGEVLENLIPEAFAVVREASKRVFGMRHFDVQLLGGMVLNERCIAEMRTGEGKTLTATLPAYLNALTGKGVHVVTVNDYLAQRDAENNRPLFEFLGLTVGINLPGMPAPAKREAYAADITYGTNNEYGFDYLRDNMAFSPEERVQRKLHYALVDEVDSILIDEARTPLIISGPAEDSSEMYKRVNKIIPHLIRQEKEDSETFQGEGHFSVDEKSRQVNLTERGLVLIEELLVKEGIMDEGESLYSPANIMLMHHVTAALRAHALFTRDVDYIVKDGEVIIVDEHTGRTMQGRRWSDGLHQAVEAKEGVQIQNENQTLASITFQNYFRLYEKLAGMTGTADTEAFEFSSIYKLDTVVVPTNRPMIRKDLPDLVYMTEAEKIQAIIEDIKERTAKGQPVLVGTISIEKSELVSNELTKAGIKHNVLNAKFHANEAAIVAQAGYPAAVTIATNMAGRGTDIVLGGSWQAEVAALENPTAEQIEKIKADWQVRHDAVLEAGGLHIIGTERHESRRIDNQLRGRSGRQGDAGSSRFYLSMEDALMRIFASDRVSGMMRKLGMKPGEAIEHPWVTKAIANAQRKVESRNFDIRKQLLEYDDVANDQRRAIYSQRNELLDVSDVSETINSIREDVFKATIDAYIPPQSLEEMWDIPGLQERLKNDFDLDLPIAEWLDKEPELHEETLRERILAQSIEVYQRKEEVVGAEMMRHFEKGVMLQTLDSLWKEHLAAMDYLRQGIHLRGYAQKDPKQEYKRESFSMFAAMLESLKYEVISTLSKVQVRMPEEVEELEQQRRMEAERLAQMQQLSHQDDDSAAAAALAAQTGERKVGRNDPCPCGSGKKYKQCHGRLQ

Compound | Percent Effect [1] [%] | Percent Effect [2] [%] | Percent Effect [3] [%] | Percent Effect [4] [%] | Percent Effect [5] [%] | Percent Effect [6] [%] | Percent Effect [7] [%] | Percent Effect [8] [%] | Percent Effect [9] [%] | Percent Effect [10] [%] | Percent Effect [11] [%]
O=C(c1ccco1)N1CCCC1C1CCN(Cc2ccccc2)CC1 (stereo not given) | -3.11 | 7.89 | 6.52 | -0.267 | -2.24 | 4.73 | 17.9 | 8.16 | 6.38 | 10.4 | -2.37
CCOCC(O)CN1CCN(C(=O)c2cnc3n[nH]c(C)c3c2)CC1 (stereo not given) | -4.29 | 10.5 | 1.79 | 1.55 | 5.7 | 1.44 | 8.54 | 10.1 | 7.39 | 16.1 | -0.703
CN(C)CC1CN(c2cnc3ccccc3n2)CCO1 (stereo not given) | -0.138 | 22.8 | -4.08 | -7.06 | 3.49 | 6.84 | 12.7 | 19.6 | 7.39 | 26.6 | -5.98
CN(CCNC(=O)Nc1ccncc1)C1CCCCC1 | -4.37 | 21.6 | -4.55 | 6.96 | 8.21 | -0.401 | 16.6 | 8.26 | 5.42 | 23.5 | -11
N#Cc1cccnc1NCCNC(=O)N1CCCC(C(F)(F)F)C1 (stereo not given) | -0.35 | 10.8 | -2.73 | 11.1 | 4.83 | 13.3 | 19 | 23.4 | 4.76 | 19.5 | -4.05
CCC1CN(c2nnc(C)c(C)c2C#N)CCO1 (stereo not given) | -3.31 | 2.63 | -17.9 | -4.88 | 6.96 | 1.15 | 20.7 | 9.86 | 0.49 | 21.9 | -13.8
Cc1ccn(-c2ccccc2NCc2ncc[nH]2)n1 | -7.12 | 8.22 | -9.03 | -1.61 | 0.783 | 3.18 | 9.41 | -4.65 | 4.3 | 10 | -3.33
CNC(=O)CSc1nc2c(cnn2Cc2ccc(F)cc2)c(=O)[nH]1 | -1.62 | 11 | 8.78 | 2.62 | -3.33 | 0 | 16.5 | 33.3 | 0 | 10 | -6.75
C=C(C)C(=O)N1CCC(C(=O)c2cc(C)cnc2N)CC1 | -7.55 | 5.33 | 0.0671 | 1.76 | 7.09 | -1.63 | 5.55 | 11.8 | 7.45 | 14.1 | -3.43
CCc1ccc(C(=O)N2CCN(CCS(C)(=O)=O)CC2)o1 | -3.79 | -5.26 | 3.96 | 8.99 | -0.752 | 0.383 | 4.18 | 10.7 | 5.39 | 7.32 | 0.21
